# Assay results as given in ChEMBL document CHEMBL3988442, “University of Dundee, Small-Polar-MMV Screening Library” (2021).
# Molecular target: T1, Arginase-2, mitochondrial (Homo sapiens) (UniProt P78540)
# T1 sequence (whole entry): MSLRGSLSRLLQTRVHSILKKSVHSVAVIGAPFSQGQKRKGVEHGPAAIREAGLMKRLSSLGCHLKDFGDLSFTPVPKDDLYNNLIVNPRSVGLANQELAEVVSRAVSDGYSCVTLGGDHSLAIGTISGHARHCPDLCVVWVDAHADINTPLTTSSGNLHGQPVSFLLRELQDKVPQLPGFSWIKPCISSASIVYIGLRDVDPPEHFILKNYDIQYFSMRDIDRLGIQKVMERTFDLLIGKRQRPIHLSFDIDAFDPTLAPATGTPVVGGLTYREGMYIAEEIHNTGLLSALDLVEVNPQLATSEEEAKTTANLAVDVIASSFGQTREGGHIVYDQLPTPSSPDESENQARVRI
# Assay: in vitro enzyme assay to detect the production of urea directly proportional to the activity of Arginase II
# Assay type: functional
# Parameters: scale not given: in the data most compounds retested in dose-response had high values
# Conditions: 33.3 µM
row,SMILES,Percent Effect
1,O=C(c1cscn1)N1C[C@@H]2[C@@H](C1)OCC(=O)N2CC1CCCC1,-8.28%
2,CN(CC(F)(F)F)C(=O)C1CSCN1C(=O)OC(C)(C)C (stereo unspecified),2.27%
3,Cc1nc(C2CCCN(C(=O)c3ccco3)C2)no1 (stereo unspecified),-0.645%
4,Cn1ccc(C(=O)N2CCN(c3cc(C#N)ccn3)CC2)cc1=O,-5.61%
5,CC(=O)N1CCOCC2(CCN(Cc3ccc(C)s3)CC2)C1,-51.8%
6,CCc1cccc(N2CCC(NC(=O)c3cc[nH]n3)CC2)c1,-5.38%
7,C[S+]([O-])c1nncn1CC(=O)c1ccc(Cl)c(Cl)c1 (stereo unspecified),2.73%
8,Cn1ccc(C(=O)N2CCN(c3ncccn3)CC2)cc1=O,-2%
9,Cc1nccn1-c1cccc(C2CCCN(C3CCCCC3)C2)n1 (stereo unspecified),4.41%
10,CC(C)N1CCOCC2(CN(Cc3nccs3)CCO2)C1 (stereo unspecified),0.645%
11,Cc1ccc2c(c1)OCCCC2NCc1nnc2n1CCCCC2 (stereo unspecified),2.23%
12,NC(=O)c1csc(C(=O)N2CCCC(n3ccnc3)C2)c1 (stereo unspecified),1.5%
13,Cc1cc(CN(C)C(=O)C2CCCN(C(=O)c3cccs3)C2)no1 (stereo unspecified),-9.65%
14,CS(=O)(=O)NCCNC(=O)C1(c2cccc(Cl)c2)CC1,20.8%
15,CC(C)CCN1CCN(Cc2nc(C3CC3)no2)CC1,-0.417%
16,Cc1nnc2n1CCN(Cc1csc(-c3ccc(F)cc3)n1)C2,-4.62%
17,Cc1cc(NC(=O)NCC(C)O)n(C)n1 (stereo unspecified),0%
18,O=C(c1cccc(NCCO)c1)N1CCOCC1,-5.52%
19,CNc1cc(C)nc(C2CN(Cc3ccc(C)nc3)CCO2)c1 (stereo unspecified),-0.696%
20,Cc1ccc(CNC(=O)NCc2cccnc2N(C)C)s1,-3.2%
21,CN(CCN1CCOCC1)C(=O)CCc1cccc(Cl)c1,-9.47%
